Most compounds without a hit are left out; they make up all but 9.8% or so of the library.
HPGD inh – HPGD (human) dehydrogenase inhibition. P15428. purified HPGD, NADH fluorescence kinetic, PGE2 substrate. Potency, µM, hits mostly inhibitors. 150,000 compounds, 4.3% hits. AID 894; active = well fitted inhibition curve with a large enough effect, not every such curve was filed as active; inconclusive = small, poorly fitted or top-dose-only effect, or another doubt; inactive = no such curve, though single readings can be large or run the other way
Target sequence (P15428 whole entry, looked up): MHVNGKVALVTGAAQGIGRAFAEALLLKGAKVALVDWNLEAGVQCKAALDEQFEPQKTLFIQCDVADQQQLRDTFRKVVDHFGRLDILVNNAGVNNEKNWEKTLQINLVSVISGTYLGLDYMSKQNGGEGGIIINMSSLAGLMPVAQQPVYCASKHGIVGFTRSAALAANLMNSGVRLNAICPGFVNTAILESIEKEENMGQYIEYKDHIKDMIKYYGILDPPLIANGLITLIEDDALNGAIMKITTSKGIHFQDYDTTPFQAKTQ
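NADH formation kinetics: reaction with 30 uM PGE2 and 1 mM NAD+ (final), 20 nM enzyme, Tris-HCl pH 8 with Tween 20, after 15 min compound preincubation at room temperature. Fluorescence change, last versus first of five reads.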
HTT aggregate – inhibitors of mutant huntingtin aggregate formation in PC12 cells; 220,000 compounds, 1.1% hits; Potency, µM (highest dose often 46.1 µM), usual class: inhibitors; PC12 HttQ103-GFP aggregates, Acumen cytometry, 40 h; note: nearly all actives have a fitted effect of over 60% in size
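Huntingtin Q103 exon 1–GFP aggregates in induced PC12 cells (100 nM tebufenozide) were quantified by cytometry from lysates, with compounds dosed in titration.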
CBFb-RUNX1 inh – CBF-beta/RUNX1 interaction disruption | 230,000 tested, under 10 active | AlphaScreen CBFb-His/RUNX1-biotin binding, biochemical | Potency, µM (top dose mostly 59.8 µM), hits mostly inhibitors | Q01196+Q13951
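CBFb-His/RUNX1-biotin, 30 nM each, preincubated 20 min RT; compound 15 min RT; Ni + streptavidin beads 50 ng each, 90 min RT; AlphaScreen read.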
HTT ATP protect – cytoprotection in Huntington HTT-Q103 PC12 cell model; AID 1471; PC12 HTT-Q103 induced, cytoprotection, ATP luminescence, 40 h; 230,000 compounds, 0.14% hits; Potency, µM (series often up to 56.4 µM), hits mostly activators; note: nearly all actives have a fitted effect of over 45% in size
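Compounds added alongside 100 nM tebufenozide, which induces toxic Q103 huntingtin exon 1-GFP in stable PC12 cells; surviving cells quantified by luminescent ATP measurement. Medium: phenol red-free DMEM, 5% equine and 5% calf serum.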
ALDH1A1 inh – ALDH1A1 (human) enzyme inhibition | 220,000 compounds, 7.3% hits | Potency, µM (highest dose often 75.3 µM), actives largely listed as inhibitors | Purified ALDH1A1, NADH fluorescence, propionaldehyde substrate; active = well fitted inhibition curve with a large enough effect, not every such curve was filed as active; inconclusive = small, poorly fitted or top-dose-only effect, or another doubt; inactive = no such curve, though single readings can be large or run the other way
KDM4E inh – inhibitors of human JMJD2E histone demethylase; 230,000 compounds, 1.6% hits; Potency, µM (titrated, usually from 57.1 µM), hits mostly inhibitors; JMJD2E catalytic domain, FDH-coupled NADH fluorescence (FDH is formaldehyde dehydrogenase); B2RXH2; active = well fitted inhibition curve with a large enough effect, not every such curve was filed as active; inconclusive = small, poorly fitted or top-dose-only effect, or another doubt; inactive = no such curve, though single readings can be large or run the other way; note: nearly all actives have a fitted effect of over 50% in size
Target sequence (B2RXH2 1-337 limits assumed): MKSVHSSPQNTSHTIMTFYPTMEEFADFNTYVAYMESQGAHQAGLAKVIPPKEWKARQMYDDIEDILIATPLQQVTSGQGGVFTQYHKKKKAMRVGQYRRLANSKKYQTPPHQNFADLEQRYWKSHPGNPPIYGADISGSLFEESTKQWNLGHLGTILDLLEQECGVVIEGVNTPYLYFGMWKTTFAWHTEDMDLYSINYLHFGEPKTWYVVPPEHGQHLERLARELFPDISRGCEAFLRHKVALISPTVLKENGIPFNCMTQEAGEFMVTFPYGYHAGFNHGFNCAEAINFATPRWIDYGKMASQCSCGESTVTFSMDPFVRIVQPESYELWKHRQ
Hits are given with their value; i = inactive; ? = inconclusive; nt = no result shown; [ ] = remark or other dose. Unless noted, calls come from the whole dose curve; as a rule, active = well fitted curve in the direction sought with a large enough effect; inconclusive = small, poorly fitted or top-dose-only effect, or another doubt; inactive = no such curve, though single readings can be large; an effect the other way counts as inactive or inconclusive.

SMILES	HPGD inh	HTT aggregate	CBFb-RUNX1 inh	HTT ATP protect	ALDH1A1 inh	KDM4E inh
O=C1COc2ccc(C(=O)CSc3nnc(-c4cccs4)n3Cc3ccccc3)cc2N1	i	i	i	i[0.074 µM]	?	i
Cc1[nH]c2ccccc2c1C(=O)CN1CCCCC1C (stereo unspecified)	i	i[9.22 µM]	i	i	20µM	i
O=[N+]([O-])c1cc(-c2nnc(N3CCOCC3)c3ccccc23)ccc1N1CCOCC1	nt	i	i	nt	10µM	i
O=C1CN(C(=O)COC(=O)CCSc2ccccc2Cl)c2ccccc2N1	17.8µM	i[9.22 µM]	i	i	14.1µM	i
O=C(CSc1ncn[nH]1)OCN1C(=O)c2ccccc2C1=O	nt	i	i	i	i	i
COc1cc(C(=O)NC(=S)Nc2ccc([N+](=O)[O-])cc2)cc(OC)c1OC	i	i	i	i[10 µM]	?	i
CC1CCC/C(=N\NC(=O)COc2ccccc2Cl)C1 (stereo unspecified)	i	i	i	i[10 µM]	i	i
COc1ccc(N=C2C(=O)Nc3ccccc32)cc1	i	i	i	i[0.074 µM]	?	i
COc1ccc(S(=O)(=O)N2CCCCC2)cc1NS(=O)(=O)c1cc(Cl)ccc1Cl	i	i	i	nt	2.2µM	i
COc1cc(C2CC(=O)N3CN(c4ccccc4C)CSC3=C2C#N)cc(OC)c1OC (stereo unspecified)	28µM	i	i	i	2.8µM	11µM
COc1ccc(NC2=CC(c3cccc(OC)c3)N(c3ccc(OC)cc3)C2=O)cc1 (stereo unspecified)	?	i	?	i[10 µM]	25µM	?
S=c1[nH]nc(-c2ccc3ccccc3n2)n1-c1ccccc1	28µM	i	i	i[10 µM]	?	i
Cc1ccc(-c2cn(-c3ccccc3)c(SCC(=O)NC3CCS(=O)(=O)C3)n2)cc1C (stereo unspecified)	i	i	i	nt	14µM	i
O=C(CSc1nc2[nH]ncc2c(=O)n1-c1ccccc1)N1CCCCCC1	nt	i	i	i	5µM	i
OCCC1CN(Cc2cn[nH]c2C2CCCCC2)CCN1C1CCCCC1 (stereo unspecified)	nt	i[9.22 µM]	i	i[10 µM]	i	i
CN(CCC#N)C(=O)COC(=O)c1c2c(nc3ccccc13)/C(=C/c1ccco1)CC2	i	i	nt	i[1.9 µM]	?	25µM
COC(=O)CC1=NN(c2ccc(OC)cc2)C(=O)/C1=C\c1ccc(Cl)cc1	25.1µM	i	?	i[10 µM]	i	i
CCCCN(C)C(=O)c1nc2ccccn2c1CN1CCC[C@H]1C(=O)OC	nt	i[9.22 µM]	i	i[10 µM]	i	i
C/C=C/CSc1nc2c(c(=O)[nH]c(=O)n2C)n1CCC	i	i	i	i[10 µM]	?	i
Cc1nn(-c2ccccc2)c(N)c1N=Nc1ccccc1	20µM	i	i	nt	?	i
Cc1cc(C)cc(N(CC(=O)Nc2ccccc2-c2ccccc2)S(=O)(=O)c2ccccc2)c1	10µM	i	i	i[10 µM]	i	i
O=C(Oc1ccc(C(=S)N2CCC(O)CC2)cc1)c1ccc(Cl)cc1	nt	i	i	i	i	i
COC(=O)c1ccc(C(NC(=O)OCc2ccccc2)/C(=C/[C@@H](C)C(=O)NCc2cc(C)on2)c2cccnc2)cc1 (stereo partly specified)	i	nt	i	i	i	i
CC(NC(=S)Nc1ccc([N+](=O)[O-])cc1)c1ccncc1 (stereo unspecified)	nt	i	i	i[10 µM]	20µM	i
COc1ccc(NC(=S)N(CCCN2CCOCC2)Cc2cn(C)c3ccccc23)cc1OC	i	i	i	i[10 µM]	i	i
SMILES	HPGD inh	HTT aggregate	CBFb-RUNX1 inh	HTT ATP protect	ALDH1A1 inh	KDM4E inh
CC1=C(/C=C/C(C)=C/C=C/C(C)=C/C(=O)Oc2c(C)c(C)c3c(c2C)CC[C@@](C)(CCC[C@H](C)CCC[C@H](C)CCCC(C)C)O3)C(C)(C)CCC1	nt	i	nt	i	nt	nt
COc1cccc(-c2nnc3sc(-c4ccco4)nn23)c1	?	i	i	i	28µM	?
CCn1nnc(NC(=O)c2sc3ccccc3c2Cl)n1	i	i	i	i[10 µM]	3.2µM	i
CC1CCCCN1CC(=O)Nc1ccc(N2CCCCCC2)cc1 (stereo unspecified)	nt	i[9.22 µM]	i	i[10 µM]	20µM	i
COc1ccc(-c2nc(-c3ccccc3)oc2Nc2ccccc2C)cc1	i	nt	i	?	i	i
Cc1ccc(NNC2CC(=O)N(c3cccc(Cl)c3)C2=O)cc1 (stereo unspecified)	nt	i	i	i	25µM	?
C=CCOC(=O)C1=C(C)OC(N)=C(C#N)C1c1ccc2c(c1)OCO2 (stereo unspecified)	?	i	i	i[10 µM]	?	i
COC(=O)/C=C/C1c2ccccc2C(OC)C1C (stereo unspecified)	nt	nt	i[13.1 µM]	i[10 µM]	i[13.5 µM]	nt
O=C(Cc1ccc(Cl)cc1)NC1CC1	nt	i	i	i	i	i
O=C(c1cc2ccccc2oc1=O)N(c1ccccc1)C1C=CS(=O)(=O)C1 (stereo unspecified)	i	i	i	i[10 µM]	i	i
CN(Cc1nc(-c2ccccn2)no1)S(=O)(=O)c1ccc(Cl)cc1	25µM	i	i	i	?	i
CCCc1ccc(NS(=O)(=O)c2c(C)oc(C)c2C(=O)OC)cc1	nt	i[9.22 µM]	i	i[10 µM]	nt	i
Cc1ccc(C=C2C(=O)c3ccccc3C2=O)s1	12.6µM	i	?	i	0.501µM	i
Cc1cn(C2CC(N=[N+]=[N-])C(CO)O2)c(=O)[nH]c1=O (stereo unspecified)	i	nt	i	nt	i	i
CCc1c(C)sc(NC(=O)C2CCCO2)c1C#N (stereo unspecified)	28µM	i	i	i[10 µM]	16µM	i
Cc1ccc(C)c(N2CCN(C(=O)CN3C(=S)NC(C)(C)CC3C)CC2)c1 (stereo unspecified)	nt	i	i	i	i	i
CCN(CC)CCCNC(=O)c1cc(Sc2nnc(C)s2)nc2ccccc12	28µM	?	i	i[10 µM]	i	i
COc1ccc(NC2=CC(c3ccccc3)N(c3ccc(OC)cc3)C2=O)cc1 (stereo unspecified)	i	i[9.22 µM]	i	i	i	i
CS(=O)(=O)c1ccc(-c2nc(-c3ccc(F)cc3)c(-c3ccncc3)[nH]2)cc1	nt	nt	i	i	?	nt
Oc1c(N=NC(=S)Nc2ccccc2F)c2ccccc2n1Cc1ccccc1Cl	nt	i	?	i	?	i
O=C(NC(=S)Nc1cc(Cl)ccc1O)c1cccc(Br)c1	nt	i[9.22 µM]	i	i[10 µM]	9.5µM	i
CCOc1ccc(-n2c(C)cc(/C=N/N(C)C)c2C)cc1	nt	i	i	i[10 µM]	?	i
CNc1ccccc1C(C)(C)c1cc(-c2ccco2)n[nH]1	i	i[9.22 µM]	?	i[10 µM]	7.94µM	?
O=C1C(Cl)=C(NS(=O)(=O)c2ccc([N+](=O)[O-])cc2)C(=O)c2ccccc21	nt	?	i	i[10 µM]	nt	i
CC(=O)N(CCC1(c2ccc(C)cc2)CCOC(C(C)C)C1)Cc1ccco1 (stereo unspecified)	nt	i[9.22 µM]	i	i[10 µM]	nt	i
Cc1nn(Cc2ccccc2)c(C)c1NC(=O)CCCn1nc([N+](=O)[O-])c(Cl)c1C	i	i	i	i[10 µM]	?	i
C=CCSC1=Nc2sccc2C2=NC(=O)CN12	i	i	i	i	14µM	i
O=C(O)c1ccccc1SC1CC(=O)N(c2ccccc2)C1=O (stereo unspecified)	i	i	i	i[10 µM]	2.5µM	i
CCOC(=O)Cn1c(C(F)(F)F)nc2nc(Cl)c(Cl)nc21	?	nt	nt	i[10 µM]	i[13.5 µM]	nt
